High-throughput results deposited in PubChem by University of Kansas High Throughput Screening Laboratory.
mHTT CaM bind: mutant huntingtin-calmodulin interaction inhibitors – biochemical, AlphaScreen, primary screen; AlphaScreen His-mHTT/GST-CaM binding, luminescence; P42858; inhibition, % at 15 µM; 190,000 tested, 3.6% active; AID 1671202, 2021
Pf apPOL inh: Pf-apPOL inhibitors, biochemical, fluorescence. Plasmodium falciparum apicoplast DNA polymerase (apPOL). Recombinant Pf-apPOL, molecular beacon fluorescence, 1.5 h. inhibition, % at 10 µM. 210,000 tested, 0.25% active
Numbers stand for hits; i = inactive; nt = no result given. Rows were chosen to be rich in hits. Some 3.5% of all compounds tested hit in one or more screens of this group. Cut-off read from the data, not from the text of the source: active = inhibition above about 50%; inactive = the rest.

SMILES	mHTT CaM bind	Pf apPOL inh
COc1ccc([C@H]2C[C@H](n3cc(-c4ccc(F)cc4)nn3)[C@@H](O)CN2Cc2cccs2)cc1	63	i
CCN1C(=O)NC(=O)/C(=C/c2cn(CCOc3ccc(F)cc3)c3ccccc23)C1=O	i	i
CSc1nnc2c(n1)OC(c1cc3c(cc1Br)OCO3)Nc1ccccc1-2 (stereo unspecified)	i	85
O=C1C(Nc2cccc(C(F)(F)F)c2)=C(n2nnc3ccccc32)C(=O)c2ccccc21	i	i
CCOc1ccccc1NC(=O)c1c(NCc2ccncc2)sc2c1CCCC2	53.0	i
C=CCNc1nc(C2COc3ccccc3O2)cs1 (stereo unspecified)	i	i
Cn1cccc(C(=O)N2CCC(c3nnc(-c4ccc(F)cc4)o3)CC2)c1=O	i	i
O=C1C(Br)=CC(=NS(=O)(=O)c2ccccc2)C=C1Br	100.0	i
COc1ccc(C2CC(c3cccc(C)c3)=NN2C(=O)CN2CCCCC2)cc1 (stereo unspecified)	i	i
NNC(=O)CSc1nc2ccccc2s1	i	i
COc1ccccc1N1C(=O)C=C(c2ccc(Cl)cc2)C1=O	i	i
O=C(Nc1c2c(nn1-c1ccc([N+](=O)[O-])cc1)CSC2)c1ccc(F)cc1	i	57.9
COc1ccc(NC2(c3ccc(Cl)cc3)C(=O)c3ccccc3C2=O)cc1	100.3	i
CC(C)C(=O)NC(c1ccc(N(C)C)cc1)c1ccc2cccnc2c1O (stereo unspecified)	100.0	i
C=CCOc1ccc2ccc(=O)oc2c1	i	nt
O=C1c2ccccc2-n2c1nc1ccccc1c2=O	nt	i
Cc1cccc(NC(c2cccc(C)n2)c2ccc3ccc(C)nc3c2O)n1 (stereo unspecified)	76	i
CCN1CCN(C/C=C/c2ccccc2)CC1	i	i
O=C1C2C3c4ccccc4C(c4ccccc43)C2c2nc3ccccc3n21 (stereo unspecified)	i	i
CC(C)(C)C(=O)NCC(C)(O)c1ccco1 (stereo unspecified)	i	i
CCN(CC)c1ccc(/C=C2\N=C(c3cccc([N+](=O)[O-])c3)OC2=O)cc1	i	i
O=C(NC(Nc1ccc(Br)cc1)C(=O)c1ccccc1)c1cccs1 (stereo unspecified)	63	i
O=C1CN(S(=O)(=O)c2ccc(Br)cc2)c2ccccc2N1	i	i
CC(C)(C)NC(=O)NCc1ccncc1	nt	i
CC1(C)C(C=C(Cl)Cl)C1C(=O)Nc1ccc(Br)cc1 (stereo unspecified)	53	i
SMILES	mHTT CaM bind	Pf apPOL inh
O=S(=O)(Nc1ccc(F)cc1)c1cccnc1Nc1ccc(F)c(F)c1	i	i
COC(=O)C1CN(CCc2ccccc2)CCS(=O)(=O)N1Cc1ccccc1 (stereo unspecified)	i	i
C=C1CCN([C@@H](Cc2ccccc2)C(=O)NCc2ccc(Cl)c(Cl)c2)S(=O)(=O)c2ccccc21	i	i
COc1cccc(C2C(C(=O)Nc3ccccc3)=C(C)Nc3nc(-c4ccccc4)nn32)c1OC (stereo unspecified)	70	i
O=C(c1ccc([N+](=O)[O-])cc1Cl)N1CCc2ccccc21	i	i
COc1ccc(C)cc1NCc1ccc(SC)cc1	59	i
Fc1ccccc1CN1CCc2nc(N3CCN(c4ccccc4)CC3)ncc2C1	i	i
O=C1NC(=O)/C(=C/c2ccccc2OCc2ccc([N+](=O)[O-])cc2)S1	i	i
CCN1C(=O)/C(=c2/sc3nc4ccccc4n3c2=O)c2ccccc21	i	i
Cc1ccc(-n2ncc3c(NCCC4=CCCCC4)ncnc32)c(C)c1	i	i
O=C(Nc1nnc(/C=C/c2ccccc2)s1)c1ccccc1	i	i
Cc1ccc(NC2(c3ccccc3)C(=O)c3ccccc3C2=O)cc1	i	i
CCOc1cc(/C=C2\C(=O)ON=C2C)cc(Cl)c1OCc1ccc(F)cc1	93.0	i
CCOc1ccc(CN2CCC(C(=O)NCCc3ccccc3)CC2)cc1	i	i
O=C(NCC1CCN(C(=O)c2ccccc2F)CC1)c1cccc(C(F)(F)F)c1	i	i
Cc1ccc(CN2CCc3nc(N4CCC(C)CC4)ncc3C2)cc1C	72	i
COC(=O)C1CN(Cc2ccccc2)CCS(=O)(=O)N1Cc1ccc(C(F)(F)F)cc1 (stereo unspecified)	86.8	i
O=c1[nH]nc(SCc2ccccc2)c(=O)[nH]1	i	i
CCOc1ccc(N(C(C)C(=O)O)S(C)(=O)=O)cc1 (stereo unspecified)	i	i
O=Cc1ccc(-c2c(-c3ccccc3)oc3c2C(OCCCCO)CCC3)o1 (stereo unspecified)	61	i
Cc1cc(Cl)cc(Br)c1OCC(O)CN1CCN(c2ccc(C(F)(F)F)cn2)CC1 (stereo unspecified)	nt	i
Oc1c(C(Nc2ccc(Cl)cc2)c2ccccn2)ccc2cccnc12 (stereo unspecified)	100	i
CCCOc1nn(CCC)cc1C(=O)Nc1ccc(S(N)(=O)=O)cc1	i	i
O=C(Cc1nc(-c2ccccn2)n[nH]1)Nc1ccc(Cl)cc1	68	i
CN(Cc1ccco1)S(=O)(=O)c1ccc2[nH]c3c(c2c1)CCCCC3	78	i
SMILES	mHTT CaM bind	Pf apPOL inh
CCOC(=O)Oc1ccc2c(c1)C(C)=CC(C)(C)N2	i	i
COc1ccc(CNC(=O)N2CCN(C3=CC4=NC(C)CN4C=N3)CC2)cc1 (stereo unspecified)	i	i
CCOc1ccc(/C=C(\C#N)c2nc3ccccc3s2)cc1OC	i	i
COc1ccc(-c2ccc(CN3C(CC(C)C)C(=O)N(Cc4cn(CCC5OCCCO5)nn4)CCS3(=O)=O)cc2)cc1OC (stereo unspecified)	i	i
CC1(C)OCC2(CO1)CN(C(=O)C=Cc1ccco1)C2	i	i
CC1(C)CC(=O)C2=C(C1)Nc1cc(Cl)ccc1S2	i	i
CC(C)C1C(=O)C(C)(C)C(=O)OC1c1ccc(Cl)cc1Cl (stereo unspecified)	i	i
CC1=CS(=O)(=O)CC1Sc1nc2ccccc2[nH]1 (stereo unspecified)	i	i
CCCCSc1nnc2c(n1)OC(c1cc3c(cc1[N+](=O)[O-])OCO3)Nc1ccccc1-2 (stereo unspecified)	77	i
Cc1ccc(C(=O)N2CCCC(c3nc(CNC(=O)C(C)C)cs3)C2)cc1F (stereo unspecified)	i	i
COc1ccccc1C1=NN(C(=O)CN2CCCCC2)C(c2cccc(F)c2)C1 (stereo unspecified)	i	i
Cc1c(C(=O)Nc2ccc(-c3nc4cccnc4o3)cc2)cccc1[N+](=O)[O-]	i	i
Cc1cc(C2C(C#N)=C(N)N(c3ccc(F)cc3)C3=C2C(=O)CCC3)c(C)s1 (stereo unspecified)	i	i
N#CC1=CN(c2ccc(I)cc2)c2ccccc2S1(=O)=O	i	i
O=C1C=C(/C=C/c2cccs2)CC(c2cccs2)C1n1cnc([N+](=O)[O-])n1 (stereo unspecified)	i	i
COc1ccc(C2(CNC(=O)c3ccccc3[N+](=O)[O-])CCCC2)cc1OC	100.0	i
COc1cc(OC)cc(C(=O)Nc2c3c(nn2-c2ccc(C)cc2C)CSC3)c1	i	i
CCn1cc(-c2nc(C)c(C(=O)N3CCOCC3)s2)c2cccnc21	i	i
Cc1cc(C(=O)Nc2ccc3nc(N4CCN(C)CC4)sc3c2)n(C)n1	i	i
Cn1nc(C(=O)NCc2ccc(Cl)cc2)c2c1CCN(C(=O)Cc1ccccc1)C2	94.8	i
O=C(Nc1nc(C23CC4CC(CC(C4)C2)C3)cs1)c1c(O)c2cccc3c2n(c1=O)CC3	i	i
CCCCC[C@H](C)N1C[C@H](COCc2ccccc2)Oc2cc(N3CC[C@H](N(C)C)C3)ccc2S1(=O)=O	i	i
CCOc1ccc(C2C(C#N)=C(N)Oc3c2oc(CO)cc3=O)cc1 (stereo unspecified)	i	i
